CYP2C9 inhib: inhibitors of human CYP2C9. P11712. CYP2C9 Supersomes, luciferin-H conversion, luminescence. inhibition, % at 5 µM. 20% of 96,000 active. AID 777;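 active = blocking of liver enzyme CYP2C9 beyond about 50% at 5 µM, limit read from the data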
EphB4 ephrin blk: blocks human EphB4 binding to ephrin-B2; P54760; EphB4 LBD / TNYL-RAW-Alexa532 peptide, fluorescence polarization; inhibition, % at 7 µM; 0.15% of 97,000 active;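 active = inhibition above the screen-wide mean inhibition plus 3 SD, cut at about 15% in these data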;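 note: 0% = DMSO wells and 100% = excess unlabeled TNYL-RAW peptide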
CYP2C19 inhib: human CYP2C19 inhibition. P33261. CYP2C19 Supersomes, luciferin-H EGE luminescence, 30 min. inhibition, % at 5 µM. 21% of 96,000 active;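 active = CYP2C19 inhibition above a set limit at 5 µM in the primary screen, cut at about 50% in these data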;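 note: plate controls were negative control wells for no effect and 2.5 mM tranylcypromine positive control for full effect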
CYP2C9 act: CYP2C9 (human) activation | recombinant CYP2C9, luciferin-H conversion, luminescence; stronger effect = higher value; factor 1 = untreated enzyme, 0 = blocked | 1.4% of 96,000 active | AID 1024 | activation factor at 5 µM;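 active = activation factor of 2 or more for CYP2C9 at a 5 µM dose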;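 note: 0 = sulfaphenazole-blocked wells and 1 = vehicle-only wells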
CYP2C19 act: cytochrome P450 2C19 (human) activation. 96,000 tested, under 10 active. P33261. activation factor at 5 µM. recombinant CYP2C19, luciferin-H EGE luminescence; stronger effect = higher value; 0 = fully inhibited enzyme, 1 = untreated enzyme;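 active = activation factor of at least 2 at 5 µM in the primary screen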;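 note: 0 = wells with 2.5 mM tranylcypromine and 1 = vehicle-only wells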
Active calls of the source: *; · = no result shown. Only some compounds are listed: those with a hit (about 27% of all), similar ones and a draw of the others.

SMILES	CYP2C9 inhib	EphB4 ephrin blk	CYP2C19 inhib	CYP2C9 act	CYP2C19 act
N#Cc1cc2c(nc1SCC1COc3ccccc3O1)CCC2 (stereo not given)	34	3	23	0.7	0.8
O=c1oc(-c2cccnc2)nc2ccccc12	-2	9	5	1	0.9
COc1ccc(OC)c(NC(=O)Cc2coc3ccc4ccccc4c23)c1	26	8	96*	0.7	0
CC(c1ccco1)N(C(=O)Nc1ccc(Cl)cc1)c1ccccn1 (stereo not given)	56*	-6	85*	0.4	0.2
COc1ccc(NC(=S)NCCc2ccccc2OC)c(OC)c1	-12	5	99*	1.1	0
Cc1nn(-c2ccccc2)c(Cl)c1C(=O)Nc1nnc(C2CCCC2)s1	94*	·	44	0.1	0.6
O=C(CSc1nnc(-c2ccncc2)n1C1CCCCC1)Nc1cccc(O)c1	46	5	45	0.5	0.5
COC(=O)c1nnn(-c2nonc2N)c1CN1CCc2ccccc21	72*	-5	96*	0.3	0
c1cnc2c(OCc3cn4cccnc4n3)cccc2c1	36	6	20	0.6	0.8
CCN(CC)C(=O)c1csc(Nc2ccc(C)cc2)n1	61*	2	81*	0.4	0.2
CC1CCN(C(=O)CSc2nnc(-c3ccncc3)n2C)CC1	·	3	·	·	·
COc1cc2c(cc1OC)C(c1ccccc1)N(C(=O)c1ccco1)CC2 (stereo not given)	82*	·	94*	0.2	0.1
Cc1ccccc1CN1CCN(CC(=O)NCc2ccco2)C1=O	-16	-7	-8	1.2	1.1
Cc1cc(NC(=O)CSc2ccc3nnc(-c4ccc(F)cc4)n3n2)no1	33	-1	-1	0.7	1
CN(c1ncc(C(F)(F)F)cc1Cl)n1cc(C(=O)O)c2ccccc2c1=O	19	-2	-9	0.8	1.1
O=C(O)C1C2C=CC(C2)C1C(=O)NCCc1cccc(Cl)c1 (stereo not given)	·	3	·	·	·
COc1ccc(CNC(=O)CSc2nnnn2-c2ccc(O)cc2)cc1	-23	-4	89*	1.2	0.1
CCCCNC(=O)c1sc(=S)n(-c2ccccc2OC)c1N	27	0	19	0.7	0.8
CCC1CCCCN1C(=O)CSc1nc2c(cnn2-c2ccc(C)cc2)c(=O)[nH]1 (stereo not given)	17	6	22	0.8	0.8
CCCCCCC1CC(CSc2ncn[nH]2)OC1=O (stereo not given)	67*	-2	91*	0.3	0.1
COc1cccc(OC)c1OCCN(C)C	2	-4	7	1	0.9
Cc1ccc(N2CCN(CC(=O)Nc3c(C(=O)C4CC4)oc4ccccc34)CC2)cc1	0	3	-12	1	1.1
O=C(c1cnc(N2CCN(c3ncccn3)CC2)c2ccccc12)N1CCN(c2ccccn2)CC1	80*	0	68*	0.2	0.3
COCCCNCC(=O)c1c(N)n(Cc2ccccc2)c(=O)n(C)c1=O	13	1	0	0.9	1
N#Cc1c(SCC(N)=O)nc2c(c1-c1ccc(OCc3ccccc3)cc1)CCCC2	·	0	·	·	·
SMILES	CYP2C9 inhib	EphB4 ephrin blk	CYP2C19 inhib	CYP2C9 act	CYP2C19 act
O=C(COC(=O)CCc1ccc(S(=O)(=O)N2CCOCC2)cc1)Nc1ncc(C(F)(F)F)cc1Cl	55*	-1	0	0.5	1
CN1CCc2c(sc3c2c(=O)n(-c2ccccc2)c2nnc(SCc4ccccc4)n32)C1	8	·	7	0.9	0.9
CC(=O)c1ccc(NC(=O)Oc2ccccc2)cc1	39	-1	54*	0.6	0.5
CCCCn1ccnc1C(=O)c1cc(S(=O)(=O)N2CCOCC2)ccc1C	69*	-4	60*	0.3	0.4
O=C(Nc1ccccc1C(F)(F)F)N1CCN(c2ccc3nncn3n2)CC1	72*	·	32	0.3	0.7
CCOC(=O)CC1(CC(=O)OCC)NC(=O)c2c(C)sc(C(=O)OCC)c2N1	48	6	96*	0.5	0

Screening data (PubChem)
